Compound activity deposited in PubChem BioAssay by National Center for Advancing Translational Sciences (NCATS).
The full list was thinned out, with hits kept by preference.
Sm TGR inh = qHTS Assay for the Inhibitors of Schistosoma Mansoni Peroxiredoxins; 360,000 compounds, 3% hits; purified TGR, DTNB reduction, TNB absorbance 405 nm; AID 485364, 2010; Schistosoma mansoni thioredoxin glutathione reductase (TGR), Q962Y6; Potency, µM (titrated, usually from 114 µM), hits mostly inhibitors; also: nearly all actives have a fitted effect of over 60% in size
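TGR 20 nM + NADPH 100 uM (dispensed conc.), cpd preinc 15 min RT; start with NADPH (500 uM addition) then DTNB (15 mM addition). Kinetic TNB absorbance, 405 nm filter. Four-parameter Hill fit across titration.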
Giardia FBPA inh = qHTS Assay for Inhibitors of Fructose-1,6-bisphosphate Aldolase from Giardia Lamblia | 290,000 compounds, 0.71% hits | Potency, µM (top dose mostly 59.6 µM), most hits filed as inhibitors | purified Giardia FBPA | A8B2U2; also: nearly all actives have a fitted effect of over 55% in size
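Giardia FBPA (40 nM reagent) was preincubated 10 min at RT with compound (up to 57.5 uM final), then substrate plus GAPDH/TPI/NAD/arsenate coupling system with diaphorase/resazurin was added; resorufin fluorescence (525/598 nm) was read after 20 min.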
Shiga toxin inh = A qHTS for Small Molecule Inhibitors of Shiga Toxin | Vero cells, Shiga toxin protein synthesis inhibition reporter | inhibition, % at 38.7 µM | 290,000 compounds, 9.2% hits; in the data active = inhibition mostly above about 28%, no sharp cut-off; inactive = mostly below about 43%
Cycloheximide cs = Cycloheximide Counterscreen for Small Molecule Inhibitors of Shiga Toxin; cell reporter, cycloheximide protein synthesis inhibition counterscreen; max response, %; 300,000 compounds, 12% hits; AID 2314, 2010; in the data active = max response mostly above about 13%, no sharp cut-off; inactive = mostly below about 14%; also: read at 38.3 µM for the half of the compounds with a filed dose
LmPK inh = qHTS Assay for Inhibitors of Leishmania Mexicana Pyruvate Kinase (LmPK); AID 1721, 2009; Potency, µM (highest dose often 57.5 µM), actives largely listed as inhibitors; purified LmPK, Kinase-Glo ATP luminescence, 1 h; Q27686; 290,000 compounds, 0.37% hits
Target sequence (Q27686 whole entry, looked up): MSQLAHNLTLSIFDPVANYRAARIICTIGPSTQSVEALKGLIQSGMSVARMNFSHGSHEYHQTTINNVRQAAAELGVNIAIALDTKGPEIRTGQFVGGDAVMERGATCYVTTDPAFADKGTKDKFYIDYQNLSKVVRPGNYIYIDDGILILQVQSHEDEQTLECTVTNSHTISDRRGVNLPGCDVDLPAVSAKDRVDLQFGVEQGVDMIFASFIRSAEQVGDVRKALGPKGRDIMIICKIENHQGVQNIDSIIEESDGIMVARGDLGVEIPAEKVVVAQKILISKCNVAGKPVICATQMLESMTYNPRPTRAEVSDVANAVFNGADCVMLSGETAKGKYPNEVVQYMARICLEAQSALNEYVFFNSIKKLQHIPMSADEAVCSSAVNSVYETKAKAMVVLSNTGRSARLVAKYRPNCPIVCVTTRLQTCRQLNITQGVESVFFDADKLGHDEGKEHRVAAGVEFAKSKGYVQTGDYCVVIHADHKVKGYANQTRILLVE
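ATP generated from ADP (0.1 mM) and PEP (0.5 mM) by 0.1 nM LmPK over 1 h at room temperature (pH 7.2 imidazole buffer) was detected by coupled luciferase luminescence. Values were normalized to uninhibited and no-enzyme wells.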
Tb PYK inh = qHTS of Trypanosoma Brucei Inhibitors; TbPYK enzyme, Kinase-Glo Plus ATP luminescence, 45 min; Potency, µM (series often up to 76.8 µM), actives largely listed as inhibitors; 410,000 compounds, 0.12% hits; AID 624173, 2012; also: nearly all actives have a fitted effect of over 50% in size
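Screened from lowest to highest concentration, compounds were pinned into TbPYK/substrate mixtures, and ADP (130 uM final) was added. Plates sat at room temperature for 45 min prior to Kinase-Glo Plus detection by luminescence.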
A number is an active result; n = inactive; u = inconclusive; x = not tested or not shown; [ ] = another dose, or the depositor's remark. Unless noted, calls follow the shape of the dose curve; as a rule, active = well fitted curve in the direction sought with a large enough effect; inconclusive = small, poorly fitted or top-dose-only effect, or another doubt; inactive = no such curve, though single readings can be large; an effect the other way counts as inactive or inconclusive.

SMILES | Sm TGR inh | Giardia FBPA inh | Shiga toxin inh | Cycloheximide cs | LmPK inh | Tb PYK inh
CC(=O)N1N=C(c2ccccc2)CC1c1cn(C)c2ccccc12 (configuration not stated) | n | n | 115 | 52 | n | n
CCOc1ccc(N(CC(=O)NCc2ccccc2C)S(C)(=O)=O)cc1 | n | n | 68 | 42 | n | n
Cc1ccc(C)c(/C=N/Nc2ccccn2)c1 | n | n | 53 | 20 | n | n
CCOC(=O)c1ccc(NC(=O)Cn2nc(SC)c(S(=O)(=O)c3ccc(Cl)cc3)c2N)cc1 | n | x | x | x | x | n
COC(=O)[C@H](CC(C)C)NC(=O)c1ccc(NC[C@@H](N)CS)cc1-c1cccc2ccccc12 | x | n | n | n | x | x
CCCNC(=O)c1ccc2c(c1)ncn2-c1ccccc1OC | n | n | n | 12 | n | n
COc1ccc(-c2cc(OC)c3c(C)oc(C)c3c(=O)c2)cc1OC | 50µM | u | n | n | n | n
CCOc1ccc(Cl)cc1-c1cc(C(=O)NCCc2ccncc2)[nH]n1 | x | x | x | x | x | n
O=C(Nc1cccnc1)c1cc2c(ccc3ccccc32)o1 | n | n | 40.4 | 57.2 | n | n
COc1ccc(NC(=O)C2=C(C)Nc3nc(SCc4ccc(Cl)cc4)nn3C2c2cccc(OC)c2OC)cc1 (configuration not stated) | n | x | x | x | x | n
CCCCn1c(O)c(C(CC)=NCCN2CCOCC2)c(=O)[nH]c1=O | 17.8µM | n | n | n | n | u
CCOP(=O)(OCC)/C(=C/N1CCCCC1)NC(=O)c1ccccc1 | n | n | n | 13 | n | n
CN1C(=O)C(Cc2cccc3ccccc23)C(=O)N(C)C1=O | 14µM | u | n | n | n | n
O=C(N/N=C/c1cc(Br)cc(Br)c1O)c1cccc(N2CCCC2=O)c1 | n | n | n | n | n | n
CC1(C)CC(C#N)(N2CCOCC2)CCO1 (configuration not stated) | 13µM | n | n | n | n | n
CC(C)(C)NC(=O)C1c2ccccc2OCC(=O)N1CC(F)(F)F (configuration not stated) | x | x | x | x | x | n
C[C@@H](C(=O)Nc1ccc2ccccc2c1)[C@@H]1C[C@@]1(C)[C@@H](NC(=O)Oc1ccc(F)cc1)c1ccccc1 | x | n | x | x | x | x
Cc1nn2c(-c3cccc(NC(=O)CSc4nc5ccccc5o4)c3)nnc2c2ccccc12 | n | n | n | 14 | n | n
COc1ccc2[nH]c3c(=O)n4c(nc3c2c1)SCCC4 | n | n | n | 25 | n | n
C#CCSc1nnc(-c2ccc([N+](=O)[O-])cc2)o1 | u | n | 57.8 | 23.2 | n | n
CCN1CCOC(=O)C1CC(=O)Nc1cccc(OC)c1 (configuration not stated) | 17.8µM | x | x | x | x | n
COc1cc(-c2noc(-c3cccs3)n2)cc(OC)c1OC | n | n | n | n | n | n
COc1ccc(N2C(=O)[C@@H]3C(c4cccnc4)=NO[C@@H]3C2=O)cc1 | 7.08µM | n | n | n | n | n
CCN(CC)C(=O)Cn1c(SCC(=O)Nc2ccc(F)cc2)nc2ccccc21 | n | x | x | x | x | n
COc1cc(OC)c(C(=O)/C=C/c2ccccc2)c(O)c1O | u | n | n | n | n | n
SMILES | Sm TGR inh | Giardia FBPA inh | Shiga toxin inh | Cycloheximide cs | LmPK inh | Tb PYK inh
O=[N+]([O-])c1cccc(NC(=S)NCCc2ccccc2)c1 | n | n | 60.2 | 39.4 | n | n
CCN1CCN(Cc2ccc(NC(=O)Nc3ccccc3OC)cc2)CC1 | n | n | 10 | 35 | n | n
CCc1nnc(NC(=O)C2CCN(c3ncnc4sc(C)c(C)c34)CC2)s1 | n | x | x | x | x | n
COc1ccc(-c2[nH]ncc2CN2CCCO2)cc1F | n | n | n | n | n | n
COc1ccc(Cl)cc1NC(=S)NCCc1ccc(S(N)(=O)=O)cc1 | 2.8µM | n | n | n | n | n
c1ccc(-c2nn[nH]n2)cc1 | n | n | n | n | n | n
Cc1cnc(=O)[nH]c1SCC(=O)Nc1nc2ccccc2s1 | n | x | x | x | x | n
CCC(C(=O)OCC(=O)Nc1cc(C)ccc1OC)c1ccccc1 (configuration not stated) | n | n | n | 26.0 | n | n
CC(=O)c1c(C(=O)O)[nH]c(C(=O)O)c1C | 10µM | n | n | n | n | n
N#C/C(=C\c1ccncc1)c1nc2ccccc2o1 | n | n | n | 29.5 | n | n
CCc1ccc(S(=O)(=O)c2nnn3c2nc(NC2CCCC2)c2sccc23)cc1 | n | x | x | x | x | n
Cc1cccc(C)c1NC(=O)c1cnn(-c2ccccc2)c1C | n | n | n | n | n | n
O=C(C[n+]1ccccc1)Nc1ccccc1[N+](=O)[O-] | u | n | n | n | n | n
O=C1NC(=S)N(c2ccccc2F)C(=O)/C1=C\c1cccs1 | 7.94µM | n | n | n | n | n
CC1(C)CC2(C)OC(=N)C1(C#N)C2(C#N)C#N (configuration not stated) | 12.6µM | n | n | n | n | n
CC(=O)Nc1ccc(NC(=O)c2ccccc2Br)cc1 | x | x | x | x | x | n
Fc1ccc(NC(=S)NCCc2ccccc2)c(F)c1F | n | n | 109.3 | 35.5 | n | n
CC1(C(=O)NS(=O)(=O)c2ccccc2)CCN1C(=O)CC1CCCC1 (configuration not stated) | x | x | x | x | x | n
CC(=O)SC[C@@H](Cc1ccccc1)C(=O)NCC(=O)OCc1ccccc1 | x | n | x | x | x | n
O=c1oc2cc([N+](=O)[O-])ccc2nc1/C=C(O)/C=C/c1ccccc1 | 35.5µM | n | n | n | n | x
O=C(Cn1ncc2ccsc2c1=O)N1CCN(c2ccc(F)cc2)CC1 | n | x | x | x | x | n
Nc1c(C(=O)NC2CC2)sc2nc3c(c(-c4ccco4)c12)CC/C3=C/c1ccco1 | 5µM | 5.6µM | n | n | n | n
O=C(NCCC1=CCCCC1)c1cc2c(s1)CS(=O)(=O)C2 | n | n | 25 | 17 | n | n
Cc1cccc(CN2CCc3c([nH]c4ccccc34)C2)c1 | n | u | n | n | n | n
Cc1ccc(NC(=O)c2cnn(-c3ccccc3)c2C)cc1 | n | n | x | 32 | n | n
Cn1c(=O)oc2cc(S(=O)(=O)N3CCC(C(=O)N4CCN(c5ccccc5F)CC4)CC3)ccc21 | n | x | x | x | x | n
CCOc1ccc(NC(=O)Cn2c(=O)oc3cc(S(=O)(=O)NC4CCCC4)ccc32)cc1 | n | x | x | x | x | n
COc1ccc(N2CCN(C(=O)CN3C(=O)NC4(CCCc5ccccc54)C3=O)CC2)cc1 (configuration not stated) | n | x | x | x | x | n
